Test results taken from ChEMBL document CHEMBL1961873, “Compounds: GSK PKIS; Assays: Nanosyn kinase panel” (2012).

Tests used:
[1] = biological target: T1, 3-phosphoinositide-dependent protein kinase 1 (Homo sapiens) (UniProt O15530); conditions: at 0.1 µM;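 note: values are mean inhibition of PDK1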
T1 sequence (whole entry): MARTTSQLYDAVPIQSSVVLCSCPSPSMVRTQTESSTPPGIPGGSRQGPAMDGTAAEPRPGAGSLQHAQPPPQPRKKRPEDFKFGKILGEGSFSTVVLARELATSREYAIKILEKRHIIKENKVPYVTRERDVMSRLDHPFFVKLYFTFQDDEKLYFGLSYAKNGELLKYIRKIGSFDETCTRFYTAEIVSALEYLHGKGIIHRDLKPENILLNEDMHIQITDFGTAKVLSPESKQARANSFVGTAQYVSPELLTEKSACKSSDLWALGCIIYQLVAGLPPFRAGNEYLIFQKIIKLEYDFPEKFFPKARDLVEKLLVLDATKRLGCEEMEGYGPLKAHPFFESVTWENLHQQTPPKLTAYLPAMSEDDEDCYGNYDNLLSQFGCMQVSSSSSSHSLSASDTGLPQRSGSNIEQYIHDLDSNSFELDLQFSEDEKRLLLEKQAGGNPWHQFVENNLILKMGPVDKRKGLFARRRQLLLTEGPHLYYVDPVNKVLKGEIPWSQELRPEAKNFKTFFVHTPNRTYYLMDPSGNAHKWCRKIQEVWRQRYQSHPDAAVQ

[2] = biological target: cAMP-dependent protein kinase catalytic subunit alpha (Homo sapiens) (UniProt P17612); conditions: at 0.1 µM
[3] = biological target: cAMP-dependent protein kinase catalytic subunit alpha (Homo sapiens) (UniProt P17612); conditions: at 1 µM
[4] = biological target: Protein kinase C alpha type (Homo sapiens) (UniProt P17252); conditions: at 0.1 µM
[5] = biological target: Protein kinase C alpha type (Homo sapiens) (UniProt P17252); conditions: at 1 µM
[6] = biological target: Protein kinase C beta type (Homo sapiens) (UniProt P05771); conditions: at 0.1 µM
Sequence of Protein kinase C beta type (Homo sapiens) (P05771 2-671 limits assumed): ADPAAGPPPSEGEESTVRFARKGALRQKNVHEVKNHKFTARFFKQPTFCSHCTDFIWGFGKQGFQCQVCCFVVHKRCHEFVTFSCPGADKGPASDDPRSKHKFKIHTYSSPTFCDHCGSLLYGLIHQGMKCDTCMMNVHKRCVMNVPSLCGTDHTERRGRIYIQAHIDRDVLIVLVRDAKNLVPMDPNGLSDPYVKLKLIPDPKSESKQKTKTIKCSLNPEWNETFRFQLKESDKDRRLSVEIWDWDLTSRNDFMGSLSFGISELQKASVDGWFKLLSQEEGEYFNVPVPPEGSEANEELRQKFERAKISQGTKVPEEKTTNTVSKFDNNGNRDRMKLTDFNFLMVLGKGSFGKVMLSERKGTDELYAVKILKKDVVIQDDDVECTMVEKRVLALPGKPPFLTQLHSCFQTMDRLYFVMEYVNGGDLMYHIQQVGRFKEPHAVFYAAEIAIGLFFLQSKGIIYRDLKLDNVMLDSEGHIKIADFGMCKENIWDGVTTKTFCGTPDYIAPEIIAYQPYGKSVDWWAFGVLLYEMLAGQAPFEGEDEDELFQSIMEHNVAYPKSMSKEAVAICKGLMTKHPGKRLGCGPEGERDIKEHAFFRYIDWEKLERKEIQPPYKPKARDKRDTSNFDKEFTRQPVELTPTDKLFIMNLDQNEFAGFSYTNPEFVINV

[7] = biological target: Protein kinase C beta type (Homo sapiens) (UniProt P05771); conditions: at 1 µM
[8] = biological target: Protein kinase C eta type (Homo sapiens) (UniProt P24723); conditions: at 0.1 µM
Sequence of Protein kinase C eta type (Homo sapiens) (P24723 whole entry): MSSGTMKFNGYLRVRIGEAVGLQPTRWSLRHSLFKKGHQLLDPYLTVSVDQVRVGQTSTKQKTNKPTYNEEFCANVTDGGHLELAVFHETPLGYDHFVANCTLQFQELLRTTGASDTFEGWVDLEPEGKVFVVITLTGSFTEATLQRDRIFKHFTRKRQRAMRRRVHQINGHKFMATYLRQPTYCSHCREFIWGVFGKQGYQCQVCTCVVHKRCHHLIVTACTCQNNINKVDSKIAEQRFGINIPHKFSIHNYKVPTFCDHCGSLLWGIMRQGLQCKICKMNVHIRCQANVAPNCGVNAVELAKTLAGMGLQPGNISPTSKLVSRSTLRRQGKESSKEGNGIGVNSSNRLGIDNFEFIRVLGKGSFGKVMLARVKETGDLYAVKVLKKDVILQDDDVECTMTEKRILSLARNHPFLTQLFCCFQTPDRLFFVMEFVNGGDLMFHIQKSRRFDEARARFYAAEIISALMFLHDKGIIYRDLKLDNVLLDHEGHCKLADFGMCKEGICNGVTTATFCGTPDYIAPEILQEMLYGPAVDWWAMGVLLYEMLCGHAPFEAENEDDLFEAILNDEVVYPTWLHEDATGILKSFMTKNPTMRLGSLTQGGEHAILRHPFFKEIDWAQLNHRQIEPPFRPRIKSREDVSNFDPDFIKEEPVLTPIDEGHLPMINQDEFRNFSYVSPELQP

[9] = biological target: Protein kinase C eta type (Homo sapiens) (UniProt P24723); conditions: at 1 µM
[10] = biological target: Protein kinase C gamma type (Homo sapiens) (UniProt P05129); conditions: at 0.1 µM;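 note: values are mean percent inhibition of PKC gamma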

Row | Structure (SMILES) | inhibition [1] | inhibition [2] | inhibition [3] | inhibition [4] | inhibition [5] | inhibition [6] | inhibition [7] | inhibition [8] | inhibition [9] | inhibition [10]
1 | COc1cc(C=NNc2ncnc3c2cnn3Cc2ccccc2)ccc1O | -3.37% | -0.54% | 5.93% | -0.63% | 3.5% | 0.36% | 3.19% | -5.63% | -0.89% | -2.68%
2 | COc1cccc(-n2ncc3c(N/N=C/c4ccncc4)ncnc32)c1 | 3.34% | 1.96% | 4.25% | 2.71% | 8.07% | 1.63% | 7.79% | 4.72% | 2.1% | 1.76%
3 | NC(=O)c1sc(-n2cnc3cc(C(F)(F)F)ccc32)cc1OCc1ccccc1Br | 2.62% | 2.16% | 1.95% | 0.19% | 1.07% | 0.86% | -1.32% | 3.02% | -0.28% | 0.48%
4 | Nc1nonc1-c1nc2cnccc2n1C1CCCCC1 | 0.3% | 19.5% | – | 2.45% | 38.4% | 31% | 65.3% | 42.3% | 88.5% | 8.45%
5 | CCn1c(-c2nonc2N)nc2c(C#CC(C)(C)O)ncc(OC[C@@H]3CCCN3)c21 | 0.24% | 68.7% | 81.2% | 2.42% | 18.4% | 30.1% | 61.3% | 87.1% | 96.3% | 9.3%
6 | CCn1c(-c2nonc2N)nc2c(C#CC(C)(C)O)ncc(OCC3CCNCC3)c21 | 2.18% | 44.1% | – | -1.9% | 13.4% | 29.9% | 64.4% | 83.7% | 97.8% | 6.74%
7 | Cc1cc(-c2ccco2)cc(C)c1/C=C/c1cncc(-c2nn[nH]n2)c1 | -0.25% | -2.7% | 1.88% | 0.15% | 0.97% | -0.49% | 0.6% | 1.26% | 2.42% | 0.18%
8 | COc1cccc(COc2cc(-n3cnc4ccccc43)sc2C(N)=O)c1 | 12.1% | 2.47% | 0.86% | -0.54% | 0% | -0.69% | 0.94% | 0.43% | 1.12% | 1.09%
9 | CCn1c(-c2nonc2N)nc2c(C#CCN)ncc(OCCCN)c21 | 1.2% | 7.1% | – | 1.06% | 4.21% | 14.7% | 47.8% | 19.6% | 73.4% | 3.97%
10 | Fc1ccc(-c2ncn(C3CCNCC3)c2-c2ccnc(Oc3ccccc3)n2)cc1 | 0.7% | 7.46% | 43.6% | -3.5% | -0.8% | 0.95% | 8.43% | 3.65% | 1.37% | 0.03%
11 | CCn1c(-c2nonc2N)nc2c(C#CC(C)(C)O)nc(O[C@@H](CN)c3ccccc3)cc21 | 3.51% | 80.3% | 81.6% | 15.8% | 69.7% | 44.8% | 71.4% | 96.3% | 99% | 54.7%
12 | NS(=O)(=O)c1ccc(-c2ccc3c(NC(=O)C4CC4)n[nH]c3c2)cc1 | 2.67% | 1.34% | 1.63% | 0.82% | 0.13% | -1.4% | -0.63% | 3.31% | -0.1% | -1.07%
13 | NS(=O)(=O)c1ccc(N/C=C2\C(=O)Nc3ccc4ncsc4c32)cc1 | 20.8% | 2.9% | 6.91% | 1.26% | 3.04% | -0.49% | – | 1.67% | 6.53% | 1.16%
14 | COc1cc2c(cc1Nc1nc(Nc3ccsc3C(N)=O)c3cc[nH]c3n1)N(C(=O)CN(C)C)CCC2 | 0.7% | 4.62% | 3.81% | 1.91% | 10.2% | -0.18% | 1.94% | 1.28% | 3.46% | –
